# Data from ChEMBL document CHEMBL4513216, “Probing the Open Global Health Chemical Diversity Library for Multistage-Active Starting Points for Next-Generation Antimalarials” (ACS Infect Dis, 2020).
# In all, about 68,000 compounds went through this assay and about 2,700 (4%) showed an effect of 50% or more. Shown is part of a subset that was picked to be rich in strong results.
# Test system: Plasmodium berghei
# Experiment: Screen against P. berghei liver stage (PbLuc), transformed with Luciferase, at 2uM
# Assay type: functional, HepG2
# Conditions: tested at 2 uM
row,SMILES,INHIBITION
1,C/C(NC(=O)c1ccco1)=C1/C(=O)C[C@@H]2[C@H]1C2(C)C,18.11%
2,O=C(c1ccc2[nH]ccc2c1)N1CC[C@@H]2CN(CC3CC3)CCO[C@@H]2C1,12.83%
3,O=C(Cn1cc(C(=O)O)ccc1=O)Nc1ccc(Cl)cc1F,33.23%
4,CCN(Cc1cccc(F)c1)Cn1nc(C)c2c(C)onc2c1=O,9.17%
5,Cc1ccc(C2NC(=O)c3cc(C(C)C)sc3N2)cc1 (centres undefined),46.98%
6,CC(=O)N(Cc1noc(C2CC2)n1)C1CCN(Cc2nccn2C)C1 (centres undefined),-27.69%
7,CCc1cc(C(=O)N2CCc3nc4c(C)csc4c(=O)n3CC2)on1,51.32%
8,CCCS(=O)(=O)NC(=O)c1ccc(CC)o1,10.48%
9,CC(C)c1nc(C2CCCN2Cc2ccncc2Cl)no1 (centres undefined),60.09%
10,COCCOc1ncccc1C(=O)N1CCCCC1c1nccs1 (centres undefined),-10.05%
11,Cc1cc(F)ccc1C(=O)N1C[C@@H]2COC[C@]2(COCC2CC2)C1,65.38%
12,Cc1ccc2nc(CN3CCN(C4CCCCC4)C(=O)C3)cc(O)c2c1,-17.17%
13,COc1cccc(CN(C)Cc2[nH]c3ccccc3c2C)c1O,33.32%
14,Cc1ccc(C(=O)NC2CCCN(C)C2)c(=O)[nH]1 (centres undefined),52.84%
15,O=S(=O)(c1ccc(F)cc1)N1CC[C@H]2[C@H]1CCN2c1ncccn1,31.96%
16,Cc1cc(C(F)(F)F)cc(N2C[C@@H](CN(C)CCO)[C@@H](CO)C2)n1,50.97%
17,CCN(C)c1ncnc2c1CCN(CC1CCOC1)CC2 (centres undefined),26.76%
18,Cc1cnn(CC2CCCN2C(=O)c2ccc(C(N)=O)cn2)c1 (centres undefined),40.29%
19,Cc1nnc(SCCC(=O)N(C)Cc2c(F)cccc2Cl)[nH]1,21.97%
20,Cn1ccnc1CCNS(=O)(=O)c1ccc(Br)cc1,-16.21%
21,CC(NC(=O)c1cc(-c2cccc(Cl)c2)no1)C(=O)N(C)C (centres undefined),50.59%
22,O=C(c1ccc(F)cc1)N1CCN2C[C@H](OCc3ccccn3)C[C@H]2C1,15.58%
23,Cc1cc(NC(=O)CN2CCc3cnc(C)nc3C2)on1,42.11%

row,SMILES,INHIBITION
1,Cc1ccsc1C(O)CNC(=O)Cc1ccc(S(=O)(=O)C(C)C)cc1 (centres undefined),16.03%
2,CC(=O)N(CCc1nc(-c2cc(C(N)=O)oc2C)cs1)C(C)C,10.22%
3,Cc1cc(CNCC2CNc3ccnn3C2)no1 (centres undefined),-10%
4,Cc1ccc(NC2CCN(C(=O)CN(C)C3CC3)CC2)nn1,21.31%
5,COc1cc(S(=O)(=O)N2CCc3ccccc32)cc(C(=O)O)c1OC,12.65%
6,Cc1ccc(-c2noc(CN3CC(n4cc(C)cn4)C3)n2)cc1,-21.39%
7,CC1CCc2nc(O)c(C(=O)NCCc3cccs3)cc2C1 (centres undefined),53.61%
8,Cc1c(C(=O)NCC(C)(C)S(C)(=O)=O)cccc1-c1ccccn1,-62.92%
9,O=C(CSCC1CC1)N1C[C@H]2CC[C@@H](C1)N(Cc1ccccn1)C2=O,36.66%
10,Cn1cnc(S(=O)(=O)N2CC3(CCN(c4ccccc4)C3)C2)c1,15.42%
11,CC(C)(C)OC(=O)NC1CCCN(Cc2cccs2)C1 (centres undefined),1.08%
12,COCCN(CC(F)F)c1cc(COC)nc2ncnn12,69.52%
13,C[C@H](NC(=O)C1CCCC1)c1nc2cc(-c3ccc(F)cc3)ncn2n1,39.48%
14,N#Cc1cc(CSCCN2CCOCC2)ccc1F,39.71%
15,Cc1ccsc1CN(C)CCc1scnc1C,57.75%
16,CCOCC(O)CN1CCN(C(=O)c2ccccc2Cl)CC1 (centres undefined),-45.23%
17,CC[C@@]1(O)CCN(CCCOc2ccc(C(N)=O)cc2)C[C@H]1O,-15.75%
18,Cc1cccc(CN2CCc3onc(Cn4cccc4)c3C2)n1,15.36%
19,COCCN(CCN(C)C)C(=O)NC1CC1,-25.13%
20,CN(C)S(=O)(=O)N1C[C@H]2CC[C@@H](C1)N(Cc1ccc3c(c1)OCCO3)C2,8.48%
21,Cc1cnn(CCCNC(=O)NC(C)C(=O)Nc2ccccc2)c1 (centres undefined),-17.39%
22,CN(CCc1cccs1)C(=O)Nc1cccc(S(C)(=O)=O)c1,-7.16%
23,O=C(CN1C[C@@H]2CC[C@H]1CN(Cc1ccccn1)C2)Nc1ccccc1,-16.18%

row,SMILES,INHIBITION
1,COCCN1CCN(C(C)C(=O)Nc2ccnn2C(C)C)CC1 (centres undefined),23.86%
2,CN(C)Cc1nnc(C2CCCN(c3nccc4ccccc34)C2)n1C (centres undefined),63.01%
3,Cc1cccc(CN2C(=O)C[C@H]3[C@@H]2CCN3Cc2cccs2)n1,63.06%
4,CC(C)Oc1ncccc1CNC(=O)N1CCOCC1,-10.84%
5,CC(=O)N[C@H]1CCN(C(=O)c2cc(Cn3cnc4ccccc43)[nH]n2)C1,60.71%
6,CCc1ccc(NC(=O)N2C[C@@H]3C[C@H](C(=O)NC)[C@H](C2)O3)cc1,-56.73%
7,CCN(C(=O)Nc1cccnc1OC)C1CC1,-14.3%
8,OCC(CO)Nc1ccc2c(Cl)ccc(Cl)c2n1,34.55%
9,O=C(CCC1CCCC1)N1CCCC(c2ncc3c(n2)CCNC3)C1 (centres undefined),24.89%
10,c1ccc(-n2cc(CN3CCCC3Cn3cncn3)nn2)cc1 (centres undefined),15.47%
11,CC(C)[C@@H]1CN(C(=O)CCc2ccc(F)cc2)C[C@H]1C(=O)O,18.63%
12,Cc1ccc(C)c(NS(=O)(=O)c2cc3c(c(C(=O)O)c2)OCCO3)c1,-5.09%
13,Cn1cc(C(=O)N2CCSc3ccccc32)ccc1=O,50.05%
14,CC(NC(=O)CCCn1cnc2ccccc2c1=O)c1ncn[nH]1 (centres undefined),22.27%
15,CC(C)C(C)(O)CNc1cccc(F)c1C#N (centres undefined),28.1%
16,COCCN1CCC(C(=O)N(C)CCOc2ccc(C)cc2Cl)C1 (centres undefined),-23.16%
17,NC(=O)NC(=O)CCSc1ccccc1Cl,12.14%
18,Cc1ccc(CN2CCS(=O)(=O)C(C)(C)C2)cc1C,-38.39%
19,CC[C@@H]1N(Cc2nccs2)CCC[C@]12CCC(=O)N2C,45.22%
20,Cc1nc(C2CCCN(C(=O)c3c(C)nn4cccnc34)C2)no1 (centres undefined),-1.02%
21,O=C(COCC(F)(F)F)NC1CCCc2cc(OC(F)F)ccc21 (centres undefined),60.52%
22,COCCN(Cc1nccs1)C(=O)c1cc(-c2ccc(C)o2)n[nH]1,52.98%
23,Cc1cc(NCc2ccco2)nc2[nH]nc(N)c12,-0.89%
